Inconclusive results are not listed. The source made the active and inactive calls. Unless noted, calls come from the whole dose curve.
Columns and labels:
[1] = qHTS assay to identify small molecule agonists of the peroxisome proliferator-activated receptor delta (PPARd) signaling pathway - cell viability counter screen (AID 743211; active = well fitted curve in the direction sought with a large enough effect in the repeat runs; an effect the other way counts as inactive or inconclusive; note: % is set by controls: 0 for no effect and ±100 for the full control effect; nearly all actives have a fitted effect of over 55% in size)
Summary of the method: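 Following 5 h plating at 37 C and 5% CO2, PPARd UAS-bla HEK293H cells took up test compounds for 17 h. Viability was quantified by luminescence 30 min after CellTiter-Glo addition at room temperature.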

[2] = qHTS assay to identify small molecule antagonists of the peroxisome proliferator-activated receptor delta (PPARd) signaling pathway - cell viability counter screen (AID 743213; active = well fitted curve in the direction sought with a large enough effect in the repeat runs; an effect the other way counts as inactive or inconclusive; note: % is set by controls: 0 for no effect and ±100 for the full control effect; nearly all actives have a fitted effect of over 50% in size)
Summary of the method: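 In this counter screen, HEK293H cells carrying a UAS-beta-lactamase reporter are co-treated with test compounds and 300 nM L165041 (final) for 17 h at 37 C; cell viability is quantified by CellTiter-Glo luminescence.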

[3] = qHTS assay to identify small molecule agonists of the vitamin D receptor (VDR) signaling pathway - cell viability counter screen (AID 743224; active = well fitted curve in the direction sought with a large enough effect in the repeat runs; an effect the other way counts as inactive or inconclusive; note: series mostly up to about 63 µM; % is set by controls: 0 for no effect and ±100 for the full control effect; nearly all actives have a fitted effect of over 50% in size)
Summary of the method: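 VDR-bla cells, 4 h after plating, exposed to compounds for 16 h at 37C; viability then read in the same wells as CellTiter-Glo luminescence after 30 min at room temperature, following the bla FRET read.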

[4] = qHTS assay to identify small molecule antagonists of the vitamin D receptor (VDR) signaling pathway - cell viability counter screen (AID 743225; active = well fitted curve in the direction sought with a large enough effect in the repeat runs; an effect the other way counts as inactive or inconclusive; note: % is set by controls: 0 for no effect and ±100 for the full control effect; nearly all actives have a fitted effect of over 50% in size)
Summary of the method: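 In this counter screen, VDR-bla HEK 293T cells receive test compound plus 3 nM final calcitriol for 16 h at 37C. Room-temperature steps of 2 h with the beta-lactamase substrate, then 30 min with CellTiter-Glo, precede the luminescence read.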

[5] = qHTS assay to identify small molecule agonists of the NFkB signaling pathway - cell viability counter screen (AID 1159515); note: series mostly up to about 61 µM; % is set by controls: 0 for no effect and ±100 for the full control effect; nearly all actives have a fitted effect of over 55% in size
Summary of the method: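 NFkB-bla ME-180 cells, 2,000/well, plated overnight at 37 C; compound added for 5 hr at 37 C. Viability read in the same wells as the bla reporter, by CellTiter-Glo luminescence after 30 min at room temperature.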

[6] = qHTS assay to identify small molecule agonists of the endoplasmic reticulum stress response signaling pathway (AID 1159516; active = well fitted activation curve with a large enough effect in the signal ratio in the repeat runs, not every such curve was filed as active; the % refers to the signal ratio; note: % is set by controls: 0 for no effect and ±100 for the full control effect)
Summary of the method: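 CellSensor ESRE-bla HeLa cells, 1,500 per well, plated overnight, then exposed to compounds for 5 hr at 37 C. Beta-lactamase reporter read with LiveBLAzer B/G FRET substrate after 2 hr at room temperature, 405 nm excitation, 460 and 530 nm emission.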

[7] = qHTS assay to identify small molecule agonists of the endoplasmic reticulum stress response signaling pathway - cell viability counter screen (AID 1159517);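 note: HeLa cells carrying an ER stress response element beta-lactamase reporter; series mostly up to about 61 µM; % is set by controls: 0 for no effect and ±100 for the full control effect; nearly all actives have a fitted effect of over 50% in size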
Summary of the method: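 Cells, HeLa ESRE-bla; density, 1,500/well; dosing, 5 hr at 37 C, 5% CO2; readout, CellTiter-Glo luminescence after 30 min RT.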

[8] = qHTS assay to identify small molecule antagonists of the retinoid-related orphan receptor gamma (ROR-gamma) signaling pathway - cell viability counter screen (AID 1159520; active = well fitted curve in the direction sought with a large enough effect in the repeat runs; an effect the other way counts as inactive or inconclusive)
Summary of the method: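 Cytotoxicity was read from cellular ATP (CellTiter-Glo luminescence) after 16 hr at 37 C with 1 uM doxycycline induction. The inducer was added 2 hr after compound transfer to Tet-on ROR gamma CHO cells.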

[9] = qHTS assay to identify small molecule agonists of the AP-1 signaling pathway - cell viability counter screen (AID 1159525); note: nearly all actives have a fitted effect of over 55% in size
Summary of the method: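 Luminescent ATP readout (Cell Titer Glo, 30 min RT), normalised to DMSO and tetra n-octyl ammonium bromide controls. Cells were ME-180 AP-1-bla in 0.5% dialyzed FBS Opti-MEM, with a 5 h, 37 °C compound exposure.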

[10] = qHTS assay to identify small molecule agonists of the AP-1 signaling pathway (AID 1159526); note: % is set by controls: 0 for no effect and ±100 for the full control effect
[11] = target: Peroxisome proliferator-activated receptor delta (Homo sapiens) (UniProt Q03181); test: qHTS assay to identify small molecule agonists of the peroxisome proliferator-activated receptor delta (PPARd) signaling pathway (AID 743212); note: % is set by controls: 0 for no effect and ±100 for the full control effect
Sequence of Peroxisome proliferator-activated receptor delta (Homo sapiens) (Q03181 whole entry, looked up): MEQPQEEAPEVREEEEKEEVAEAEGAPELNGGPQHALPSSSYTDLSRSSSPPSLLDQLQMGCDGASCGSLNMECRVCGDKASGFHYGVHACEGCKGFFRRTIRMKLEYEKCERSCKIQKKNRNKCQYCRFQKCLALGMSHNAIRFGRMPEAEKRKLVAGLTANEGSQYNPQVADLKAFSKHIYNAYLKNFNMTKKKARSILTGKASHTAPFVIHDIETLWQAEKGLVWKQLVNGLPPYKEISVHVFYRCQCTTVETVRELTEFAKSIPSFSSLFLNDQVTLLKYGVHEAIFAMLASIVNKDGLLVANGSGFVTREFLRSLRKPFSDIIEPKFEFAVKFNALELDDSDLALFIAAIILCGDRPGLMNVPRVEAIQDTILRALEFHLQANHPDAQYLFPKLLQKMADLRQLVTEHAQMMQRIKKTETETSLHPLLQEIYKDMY
Summary of the method: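 HEK293H UAS-bla reporter cells, human PPARd system; compounds delivered in DMSO after 5 h plating, then at 37 C. Beta-lactamase FRET read, 2 h RT substrate step.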

[12] = target: Peroxisome proliferator-activated receptor delta (Homo sapiens) (UniProt Q03181); test: qHTS assay to identify small molecule antagonists of the peroxisome proliferator-activated receptor delta (PPARd) signaling pathway (AID 743215; active = well fitted inhibition curve with a large enough effect in the signal ratio in the repeat runs, not every such curve was filed as active; the % refers to the signal ratio;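 note: cells stimulated with agonist L165041 at 300 nM final during compound exposure; series mostly up to about 62 µM; % is set by controls: 0 for no effect and ±100 for the full control effect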)
Summary of the method: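 PPARd-bla HEK293H cells (UAS-bla reporter) preincubated 5 h, then given compound plus 300 nM final L165041 agonist for 17 h at 37 C. Beta-lactamase activity read by LiveBLAzer B/G FRET substrate fluorescence after 2 h at room temperature.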

[13] = target: Bile acid receptor (Homo sapiens) (UniProt Q96RI1); test: qHTS assay to identify small molecule antagonists of the farnesoid-X-receptor (FXR) signaling pathway (AID 743217; active = well fitted inhibition curve with a large enough effect in the signal ratio in the repeat runs, not every such curve was filed as active; the % refers to the signal ratio; note: % is set by controls: 0 for no effect and ±100 for the full control effect)
Sequence of Bile acid receptor (Homo sapiens) (Q96RI1 whole entry, looked up): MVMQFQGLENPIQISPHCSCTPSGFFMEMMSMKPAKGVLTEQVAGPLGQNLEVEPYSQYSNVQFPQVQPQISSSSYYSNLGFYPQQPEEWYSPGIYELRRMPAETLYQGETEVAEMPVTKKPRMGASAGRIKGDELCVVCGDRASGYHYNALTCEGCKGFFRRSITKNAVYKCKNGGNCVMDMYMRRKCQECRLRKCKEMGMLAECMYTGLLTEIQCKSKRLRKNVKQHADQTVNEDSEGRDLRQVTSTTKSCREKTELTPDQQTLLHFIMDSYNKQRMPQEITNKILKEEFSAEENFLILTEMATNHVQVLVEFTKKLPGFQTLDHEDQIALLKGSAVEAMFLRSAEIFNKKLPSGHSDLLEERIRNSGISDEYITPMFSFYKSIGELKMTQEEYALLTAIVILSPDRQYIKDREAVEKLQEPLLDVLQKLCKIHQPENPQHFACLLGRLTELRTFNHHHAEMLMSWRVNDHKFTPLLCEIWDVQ
Summary of the method: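 FXR-UAS-bla HEK 293T cells (beta-lactamase reporter) given compound plus chenodeoxycholic acid (50 uM final), 16 h at 37C. LiveBLAzer B/G FRET substrate added for 2 h at room temperature; fluorescence read.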

[14] = qHTS assay to identify small molecule antagonists of the farnesoid-X-receptor (FXR) signaling pathway - cell viability counter screen (AID 743221; active = well fitted cell-killing curve with a large enough effect in the repeat runs, not every such curve was filed as active)
Summary of the method: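 Compound effects on cell number were measured as CellTiter-Glo luminescence in HEK 293T cells expressing FXR-UAS-bla, after 16 h at 37 C with 50 uM CDCA (final).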

[15] = target: Vitamin D3 receptor (Homo sapiens) (UniProt P11473); test: qHTS assay to identify small molecule agonists of the vitamin D receptor (VDR) signaling pathway (AID 743222); note: % is set by controls: 0 for no effect and ±100 for the full control effect
Sequence of Vitamin D3 receptor (Homo sapiens) (P11473 whole entry, looked up): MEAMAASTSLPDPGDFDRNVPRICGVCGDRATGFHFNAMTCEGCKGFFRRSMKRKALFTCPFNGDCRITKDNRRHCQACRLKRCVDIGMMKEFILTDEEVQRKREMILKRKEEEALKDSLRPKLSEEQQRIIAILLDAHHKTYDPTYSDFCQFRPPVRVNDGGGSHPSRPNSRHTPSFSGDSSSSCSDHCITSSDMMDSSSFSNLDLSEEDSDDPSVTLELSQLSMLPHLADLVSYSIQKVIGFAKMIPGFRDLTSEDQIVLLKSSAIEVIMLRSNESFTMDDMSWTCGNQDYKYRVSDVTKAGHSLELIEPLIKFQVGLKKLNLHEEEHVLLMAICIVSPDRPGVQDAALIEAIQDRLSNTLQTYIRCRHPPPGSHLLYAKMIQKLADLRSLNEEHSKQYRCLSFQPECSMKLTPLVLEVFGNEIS
Summary of the method: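 VDR-bla cells plated 4 h at 37 C, then exposed to compounds for 16 h at 37 C. Beta-lactamase reporter activity measured by fluorescence after 2 h room-temperature loading with LiveBLAzer B/G FRET substrate.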

[16] = target: Vitamin D3 receptor (Homo sapiens) (UniProt P11473); test: qHTS assay to identify small molecule antagonists of the vitamin D receptor (VDR) signaling pathway (AID 743223; active = well fitted inhibition curve with a large enough effect in the signal ratio in the repeat runs, not every such curve was filed as active; the % refers to the signal ratio; note: % is set by controls: 0 for no effect and ±100 for the full control effect)
Summary of the method: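 Beta-lactamase activity in VDR-bla cells is measured by FRET substrate fluorescence (2 h, room temperature) after cells spend 16 h at 37C with test compound and 3 nM final 1alpha,25-dihydroxyvitamin D3.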

[17] = qHTS assay to identify small molecule agonists of the farnesoid-X-receptor (FXR) signaling pathway - cell viability counter screen (AID 743218; active = well fitted curve in the direction sought with a large enough effect in the repeat runs; an effect the other way counts as inactive or inconclusive; note: % is set by controls: 0 for no effect and ±100 for the full control effect; nearly all actives have a fitted effect of over 45% in size)
Summary of the method: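 FXR-UAS-bla HEK 293T cells exposed to compounds for 16 h at 37C. Cytotoxicity read in the same wells by CellTiter-Glo luminescence after 30 min at room temperature, following the beta-lactamase FRET read.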

[18] = target: Bile acid receptor (Homo sapiens) (UniProt Q96RI1); test: qHTS assay to identify small molecule agonists of the farnesoid-X-receptor (FXR) signaling pathway (AID 743220; active = well fitted activation curve with a large enough effect in the signal ratio in the repeat runs, not every such curve was filed as active; the % refers to the signal ratio; note: % is set by controls: 0 for no effect and ±100 for the full control effect)
Summary of the method: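 Beta-lactamase reporter under UAS control in GeneBLAzer FXR HEK 293T cells (5000/well) measured with LiveBLAzer FRET substrate after 2 h at room temperature. Compound exposure lasted 16 h at 37C.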

[19] = target: Retinoic acid receptor RXR-alpha (Homo sapiens) (UniProt P19793); test: qHTS assay to identify small molecule agonists of the RXR signaling pathway (AID 1159527); note: % is set by controls: 0 for no effect and ±100 for the full control effect; nearly all actives have a fitted effect of over 35% in size
Sequence of Retinoic acid receptor RXR-alpha (Homo sapiens) (P19793 whole entry, looked up): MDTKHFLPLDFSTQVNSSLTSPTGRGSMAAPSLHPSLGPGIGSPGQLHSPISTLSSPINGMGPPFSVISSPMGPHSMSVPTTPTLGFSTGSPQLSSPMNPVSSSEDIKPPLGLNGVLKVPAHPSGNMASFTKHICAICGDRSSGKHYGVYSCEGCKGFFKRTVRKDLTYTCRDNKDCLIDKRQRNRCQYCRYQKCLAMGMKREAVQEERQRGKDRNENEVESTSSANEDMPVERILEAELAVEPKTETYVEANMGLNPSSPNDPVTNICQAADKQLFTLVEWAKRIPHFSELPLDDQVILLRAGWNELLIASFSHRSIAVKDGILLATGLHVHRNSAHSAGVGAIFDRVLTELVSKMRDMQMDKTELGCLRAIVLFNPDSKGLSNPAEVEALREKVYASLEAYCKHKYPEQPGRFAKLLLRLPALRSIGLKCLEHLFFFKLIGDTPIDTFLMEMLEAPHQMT
Summary of the method: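 Fluorescence ratio readout (460 vs 530 nm) from GeneBLAzer RXR-alpha HEK 293T cells after 16 hr compound treatment; cells seeded 5 hr beforehand in low-serum, charcoal-stripped medium.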

CC(=O)[O-].CC(=O)[O-].CC(=O)[O-].[Sb+3]
inactive: activity change, negative = cytotoxicity [1] -20.9% [at 5.95 µM] | viability change, negative = cytotoxic [2] -8.28% [at 6.26 µM] | activity change, negative = cytotoxicity [3] -16.2% [at 5.95 µM] | viability change, negative = cytotoxic [4] 0.879% [at 6.95 µM] | activity, negative = cytotoxic [5] -2.51% [at 6.95 µM] | activation [6] 3.53% [at 6.95 µM] | activity change, negative = cytotoxicity [7] -11.4% [at 6.95 µM] | activity, negative = cytotoxicity [8] 1.09% [at 3.27 µM] | viability change, negative = cytotoxic [9] -1.02% [at 2.72 µM] | activation [10] -1.15% [at 2.72 µM]

CC(C)C(Br)C(=O)NC(N)=O (stereo not drawn)
inactive: Potency [1] | Potency [11] | Potency [2] | Potency [12] | Potency [13] | Potency [14] | Potency [15] | Potency [16] | Potency [3] | Potency [4] | Potency [5] | Potency [6] | Potency [7] | Potency [8] | Potency [10]

CC(C)=CCN1CC[C@@]2(C)c3cc(O)ccc3C[C@@H]1[C@@H]2C
inactive: Potency [1] | Potency [11] | Potency [2] | Potency [12] | Potency [14] | Potency [15] | Potency [16] | Potency [3] | Potency [4] | Potency [5] | Potency [6] | Potency [7] | Potency [8] | Potency [9] | Potency [10]

C=CCOC(=O)c1ccccc1N
inactive: Potency [1] | Potency [11] | Potency [17] | Potency [14] | Potency [15] | Potency [3] | Potency [4] | Potency [5] | Potency [6] | Potency [7] | Potency [8] | Potency [9] | Potency [10]

C=Cc1cccc(CCl)c1
inactive: Potency [1] | Potency [2] | Potency [13] | Potency [17] | Potency [18] | Potency [14] | Potency [3] | Potency [4] | Potency [5] | Potency [6] | Potency [7] | Potency [8] | Potency [9] | Potency [10]

Clc1cc(Cl)c(-c2cc(Cl)c(Cl)cc2Cl)cc1Cl
inactive: Potency [11] | Potency [13] | Potency [17] | Potency [14] | Potency [15] | Potency [16] | Potency [4] | Potency [5] | Potency [6] | Potency [7] | Potency [8] | Potency [9]

CNC(=O)CSP(=O)(OC)OC
inactive: Potency [1] | Potency [11] | Potency [12] | Potency [13] | Potency [17] | Potency [18] | Potency [3] | Potency [4] | Potency [5] | Potency [6] | Potency [7] | Potency [8] | Potency [9] | Potency [10]

c1cc[n+]2c(c1)-c1cccc[n+]1CC2
inactive: Potency [1] | Potency [11] | Potency [2] | Potency [12] | Potency [14] | Potency [15] | Potency [4] | Potency [5] | Potency [6] | Potency [7] | Potency [8] | Potency [9] | Potency [10]

CC(Cc1ccccc1)N(C)Cc1ccco1 (stereo not drawn)
inactive: Potency [1] | Potency [11] | Potency [2] | Potency [12] | Potency [13] | Potency [17] | Potency [14] | Potency [15] | Potency [16] | Potency [3] | Potency [4] | Potency [5] | Potency [6] | Potency [7] | Potency [8] | Potency [9] | Potency [19]
